CYP2C9 inhib = blockers of cytochrome P450 2C9 activity – biochemical, luminescence, ADME assay, primary screen; P11712; CYP2C9 Supersomes, luciferin-H conversion; inhibition, % at 5 µM; actives 20% (n = 96,000);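 active = blocking of liver enzyme CYP2C9 beyond about 50% at 5 µM, limit read from the data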
CYP2C9 act = human CYP2C9 activators, primary screen, biochemical, luminescence; Cytochrome P450 2C9 (Homo sapiens), P11712; recombinant CYP2C9, luciferin-H conversion; active compounds read high; factor 1 = untreated enzyme, 0 = blocked; activation factor at 5 µM; actives 1.4% (n = 96,000);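 active = activation factor of 2 or more for CYP2C9 at a 5 µM dose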;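 note: 0 = sulfaphenazole-blocked wells and 1 = vehicle-only wells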
PostGolgi ctrl = growth inhibition of yeast control strain, primary screen, counter-screen for post-Golgi transport modulator project; efflux-deficient yeast background strain, growth absorbance A615, 16 h; AID 738, 2007; actives 5% (n = 98,000); inhibition, % at 10 µM
PostGolgi yeast = phenotypic screen on post-Golgi transport, primary screen | AID 739, 2007 | post-Golgi transport phenotypic cell assay | actives 0.9% (n = 98,000) | inhibition, % at 10 µM;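 note: yeast cells grown in 1536-well plates; yeast grown about 18 h at 30C before absorbance read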
CYP2C19 activ = human CYP2C19 activators, primary screen, biochemical, luminescence; AID 1025, 2008; recombinant CYP2C19, luciferin-H EGE luminescence; active compounds read high; 0 = fully inhibited enzyme, 1 = untreated enzyme; Cytochrome P450 2C19 (Homo sapiens), P33261; 96,000 tested, under 10 active; activation factor at 5 µM;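 active = activation factor of at least 2 at 5 µM in the primary screen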;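 note: 0 = wells with 2.5 mM tranylcypromine and 1 = vehicle-only wells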
Target sequence (P33261 whole entry, looked up): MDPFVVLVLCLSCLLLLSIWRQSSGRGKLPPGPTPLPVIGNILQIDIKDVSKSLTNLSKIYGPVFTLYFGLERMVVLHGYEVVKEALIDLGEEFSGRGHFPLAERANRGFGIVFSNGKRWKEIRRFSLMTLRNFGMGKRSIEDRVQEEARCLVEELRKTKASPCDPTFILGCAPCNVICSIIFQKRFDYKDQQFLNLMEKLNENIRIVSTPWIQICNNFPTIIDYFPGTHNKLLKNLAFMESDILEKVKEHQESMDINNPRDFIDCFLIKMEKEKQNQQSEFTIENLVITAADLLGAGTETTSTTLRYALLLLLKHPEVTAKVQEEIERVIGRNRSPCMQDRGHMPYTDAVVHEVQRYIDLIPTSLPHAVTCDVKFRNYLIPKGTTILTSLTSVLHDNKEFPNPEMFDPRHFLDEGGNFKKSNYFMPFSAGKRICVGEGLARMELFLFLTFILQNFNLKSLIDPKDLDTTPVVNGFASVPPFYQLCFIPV
CYP2C19 inh = blockers of cytochrome P450 2C19 activity – biochemical, luminescence, ADME assay, primary screen | actives 21% (n = 96,000) | AID 778, 2007 | P33261 | inhibition, % at 5 µM | CYP2C19 Supersomes, luciferin-H EGE luminescence, 30 min;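 active = CYP2C19 inhibition above a set limit at 5 µM in the primary screen, cut at about 50% in these data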;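 note: plate controls were negative control wells for no effect and 2.5 mM tranylcypromine positive control for full effect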
Active calls of the source: *; nt = no result given. Rows were chosen to be rich in hits. Some 32% of all compounds tested hit in one or more screens of this group. Cut-off read from the data, not from the text of the source, unless noted: active = inhibition above about 30%; inactive = the rest.

SMILES	CYP2C9 inhib	CYP2C9 act	PostGolgi ctrl	PostGolgi yeast	CYP2C19 activ	CYP2C19 inh
Cc1ccc(C(=O)N2CCN3C(=O)c4ccccc4C23c2ccc(Cl)cc2)cc1 (centres undefined)	38	0.6	39*	21	0.1	86*
O=C(C1CC(c2ccccc2O)=NO1)N1CCCCC1 (centres undefined)	47	0.5	-7	12	0.3	70*
COC(=O)c1ccc(CSc2ccc3nnc(-c4cccc(F)c4)n3n2)o1	83*	0.2	41*	-5	0.6	37
CCS(=O)(=O)/N=C(\N)c1ccccc1	-23	1.2	-7	25	0.9	5
CC(C)n1c(-c2ccc(C(C)(C)C)cc2)n[nH]c1=S	29	0.7	20	13	0.8	17
O=C(C1CC1)N(CCN(C(=O)C1CC1)c1ccccc1)c1ccccc1	3	1	11	-1	0.8	22
COc1ccccc1-n1c(C)nnc1SCC(=O)Nc1cccc(C(C)=O)c1	31	0.7	8	5	0.7	25
O=C(NC1CCCCC1)c1nc2c(nnn2Cc2ccccc2Cl)c(=O)[nH]1	nt	nt	19	-2	nt	nt
Cc1c(NC(=O)C2Cc3ccccc3CN2C(=O)c2ccco2)c(=O)n(-c2ccccc2)n1C (centres undefined)	-10	1.1	-1	-6	1.1	-15
CC1CCCN(C(=O)c2ccncc2)C1 (centres undefined)	15	0.8	14	8	0.2	82*
N#CCc1ccc(NC(=O)Nc2cccc(Cl)c2)cc1	0	1	31*	-1	0.8	16
Cc1nn(Cc2cccc(C(=O)Nc3ccn(Cc4ccccc4)n3)c2)c(C)c1[N+](=O)[O-]	24	0.8	6	-11	0.9	8
CCCC(CCC(=O)Nc1ccc(S(N)(=O)=O)cc1)C(=O)O (centres undefined)	0	1	8	6	1.1	-11
Cc1ccc(C)c(S(=O)(=O)N2CCC(c3nc4c(nnn4Cc4ccc(F)cc4)c(=O)[nH]3)CC2)c1	94*	0.1	-2	0	0.5	49
O=C(CCc1ccccc1)NC(=S)Nc1cc(C(F)(F)F)ccc1N1CCOCC1	93*	0.1	19	-2	0.1	88*
Cc1ccc(NC(=O)CCC(=O)NNC(=O)c2cccs2)c(C)c1	-6	1.1	2	-11	1.1	-7
CC(C)c1cc(N2CCN(C(=O)c3ccco3)CC2)n2c(nc3ccccc32)c1C#N	74*	0.3	2	-15	0.4	63*
CC(C)Cc1nc(N2CCOCC2)c(C#N)c2c1COC(C)(C)C2	68*	0.3	19	-1	0.1	85*
CCN1CCN(CC(=O)Nc2cc(F)ccc2C)CC1	0	1	8	4	0.7	33
Cc1ccc(C(=O)NCCSC(C)(C)C)cc1	45	0.6	10	0	0.3	68*
CCOC(=O)CC1=C(C(=O)OCC)C(c2ccncc2)C(C#N)=C(N)O1 (centres undefined)	59*	0.4	3	0	0.2	79*
O=C(CCn1c(=O)oc2ccccc21)NCc1ccc2c(c1)OCO2	-3	1	13	2	0.7	26
CCOC(=O)c1sc(NC(=O)c2ccc3ncsc3c2)nc1C	-4	1	2	3	1	-2
CCCCN(CCCC)c1cc(C)nc(-c2ccccc2O)n1	24	0.8	15	0	1	5
COc1ccc(-c2[nH]c(-c3ccc4c(c3)OCO4)nc2-c2ccccc2)cc1	48	0.5	34*	62*	0.8	23
SMILES	CYP2C9 inhib	CYP2C9 act	PostGolgi ctrl	PostGolgi yeast	CYP2C19 activ	CYP2C19 inh
O=C(Cn1cc2c(n1)CCCC2)NCCc1ccccc1	nt	nt	8	1	nt	nt
O=C(c1ccc(S(=O)(=O)N2CCOCC2)cc1)N(Cc1ccco1)Cc1cccs1	42	0.6	5	2	0.8	18
Nc1ncnc2nc(SCc3ccccc3)[nH]c12	42	0.6	9	7	0.3	70*
CCOC(=O)c1cnn(-c2cc(Oc3ccccc3C)ncn2)c1N	14	0.9	-8	-19	0.9	12
CC1=C([N+](=O)[O-])C(c2cccc(Br)c2)C2=C(N1)c1ccccc1C2=O (centres undefined)	98*	0	12	4	0.1	88*
COC(=O)c1[nH]c2ccccc2c1NC(=O)CN1CCN(C(=O)c2ccco2)CC1	25	0.7	24	-7	0.7	30
COCCNC(=O)c1sc2ncn(CC(=O)N3CCCCC3)c(=O)c2c1C	27	0.7	9	14	1.2	-17
CC1=C(C(=O)Nc2ccccc2)C(c2sccc2C)n2nnnc2N1 (centres undefined)	2	1	4	-7	0.8	21
Cc1ccc(NC(=O)CN(C)S(=O)(=O)c2cccc3nsnc23)cc1C	78*	0.2	4	3	0.7	35
Cc1ccc(-c2csc3ncnc(Sc4nnc(CN5CCCCCC5=O)o4)c23)cc1	83*	0.2	20	-5	0.5	52*
CCCc1cc2c(cc1NS(=O)(=O)c1ccc(CCNC(C)=O)cc1)OCO2	40	0.6	-1	-5	0.2	78*
Cc1ccc(N(CC(=O)NCc2ccco2)C(=O)CCC(=O)Nc2ccccn2)cc1C	30	0.7	-8	-6	0	96*
O=C(Cc1ccccc1)NCCSCc1ccco1	-2	1	-1	-3	0.7	31
C=CCn1c(O)c(CN2CCN(Cc3ccccc3)CC2)c(C)c(C#N)c1=O	26	0.7	-12	-8	1	-1
O=C(NCc1ccco1)N1c2ccccc2Sc2ccccc21	58*	0.4	10	1	0.5	50*
O=C(CN1CCc2ccccc21)Nc1ccc2c(c1)OCO2	20	0.8	2	6	0.6	43
C=C1N(c2ccc(Cl)cc2)C(=O)OC1(C)C	27	0.7	2	-11	0.4	58*
O=C(Nc1cccnc1)c1cc(-c2cccs2)on1	-2	1	6	-5	1.1	-8
CCOC(=O)c1cccc2c1-c1ccccc1/C2=N/O	66*	0.3	20	12	0.6	42
Cc1ccc(NC(=O)CSc2nnc(Cc3cccn3C)n2-c2ccc(F)cc2)cc1	13	0.9	13	-4	0.9	5
O=C(Cc1c(C(=O)O)[nH]c2ccccc12)NCCN1CCN(c2ccccc2F)CC1	8	0.9	26	5	1	4
CSC(=NS(=O)(=O)c1ccc(C)cc1)SC	-106	2.1*	7	2	0.8	21
COc1cc(C2C3C(C)N(C)C(=O)N(C)C3N(C)C(=O)N2C)ccc1O (centres undefined)	-19	1.2	16	17	0.1	87*
Cc1ccc(-c2ccc(/C=N/c3ncn[nH]3)o2)cc1Cl	-13	1.1	34*	-5	1	-4

Bioassay records: PubChem, several laboratories
